Results from PubChem BioAssay (NCATS).
Records with an inconclusive call do not appear. A call without a number means that no potency is given here. Active and inactive are the calls of the source. Calls come from the whole dose curve; as a rule, active = well fitted curve in the direction sought with a large enough effect; inconclusive = small, poorly fitted or top-dose-only effect, or another doubt; inactive = no such curve, though single readings can be large; an effect the other way counts as inactive or inconclusive.

How the values were obtained:
[1] = Quantitative High-Throughput drug screen in 47 multiple myeloma cell lines against the NCATS MIPE library collection: KMM1_JCRB cell viability assay (AID 1918960); note: nearly all actives have a fitted effect of over 30% in size; note: potency is the fitted concentration of half-maximal effect
How it was run: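 Myeloma cells, 500 per well, were exposed to MIPE 4.0 drugs by pin transfer for 48 h at 37 °C, 5% CO2. Viability was read as ATP luminescence with CellTiter-Glo, normalised to DMSO-only (100%) and medium-only (0%) wells.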

[2] = Quantitative High-Throughput drug screen in 47 multiple myeloma cell lines against the NCATS MIPE library collection: JIM3_ECACC cell viability assay (AID 1918963; note: nearly all actives have a fitted effect of over 35% in size; note: potency is the fitted concentration of half-maximal effect)
How it was run: (§1)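 Myeloma cell lines, 500 cells per well, exposed to MIPE 4.0 library compounds for 48 h at 37C, 5% CO2. Viability from ATP by CellTiter-Glo luminescence; normalised to DMSO (100%) and media-only (0%) wells.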

[3] = Quantitative High-Throughput drug screen in 47 multiple myeloma cell lines against the NCATS MIPE library collection: JIM1_ECACC cell viability assay (AID 1918964; note: potency is the fitted concentration of half-maximal effect)
How it was run: (§2)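 Myeloma cells (500 per well) were exposed to MIPE 4.0 compounds by pin transfer and incubated 48 hours at 37C, 5% CO2. Viability was read as ATP by CellTiter-Glo luminescence, normalised to DMSO (100%) and media-only (0%) wells.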

[4] = Quantitative High-Throughput drug screen in 47 multiple myeloma cell lines against the NCATS MIPE library collection: INA6_PLB cell viability assay (AID 1918965; note: nearly all actives have a fitted effect of over 55% in size; note: potency is the fitted concentration of half-maximal effect)
How it was run: as §1

[5] = Quantitative High-Throughput drug screen in 47 multiple myeloma cell lines against the NCATS MIPE library collection: KMS27_JCRB cell viability assay (AID 1918970); note: nearly all actives have a fitted effect of over 30% in size; note: potency is the fitted concentration of half-maximal effect
How it was run: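 Luminescent ATP read-out (CellTiter-Glo, 5 min at room temperature) after 48 h compound exposure of 500 KMS27_JCRB cells per well; DMSO wells define full viability and media-only wells zero.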

[6] = Quantitative High-Throughput drug screen in 47 multiple myeloma cell lines against the NCATS MIPE library collection: KMS12PE_JCRB cell viability assay (AID 1918972); note: nearly all actives have a fitted effect of over 30% in size; note: potency is the fitted concentration of half-maximal effect; for viability: series mostly up to about 46 µM
How it was run: as §1

[7] = Quantitative High-Throughput drug screen in 47 multiple myeloma cell lines against the NCATS MIPE library collection: KHM11_PLB cell viability assay (AID 1918962); note: nearly all actives have a fitted effect of over 35% in size; note: potency is the fitted concentration of half-maximal effect
How it was run: as §1

[8] = Quantitative High-Throughput drug screen in 47 multiple myeloma cell lines against the NCATS MIPE library collection: H1112_PLB cell viability assay (AID 1918967; note: nearly all actives have a fitted effect of over 30% in size; note: potency is the fitted concentration of half-maximal effect)
How it was run: as §2

[9] = Quantitative High-Throughput drug screen in 47 multiple myeloma cell lines against the NCATS MIPE library collection: KMS12BM_JCRB cell viability assay (AID 1918971); note: nearly all actives have a fitted effect of over 35% in size; note: potency is the fitted concentration of half-maximal effect
How it was run: (§3)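 CellTiter-Glo luminescence (ATP) after 48 h compound exposure, 37C/5% CO2; 500 cells/well; MIPE 4.0 approved/investigational drugs pinned in; DMSO = 100%, media only = 0% viability.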

[10] = Quantitative High-Throughput drug screen in 47 multiple myeloma cell lines against the NCATS MIPE library collection: KMS26_JCRB cell viability assay (AID 1918975); note: nearly all actives have a fitted effect of over 45% in size; note: potency is the fitted concentration of half-maximal effect
How it was run: as §3

[11] = Quantitative High-Throughput drug screen in 47 multiple myeloma cell lines against the NCATS MIPE library collection: MMM1_PLB cell viability assay (AID 1918976); note: potency is the fitted concentration of half-maximal effect; nearly all actives have a fitted effect of over 35% in size
How it was run: (§4)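 500 cells/well per myeloma line exposed to pinned MIPE 4.0 compounds for 48 h at 37 °C, 5% CO2. Viability read as ATP by CellTiter-Glo luminescence, normalised to DMSO-only (100%) and media-only (0%) wells.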

[12] = Quantitative High-Throughput drug screen in 47 multiple myeloma cell lines against the NCATS MIPE library collection: NCIH929_DSMZ cell viability assay (AID 1918978); note: nearly all actives have a fitted effect of over 35% in size; note: potency is the fitted concentration of half-maximal effect
How it was run: as §4

[13] = Quantitative High-Throughput drug screen in 47 multiple myeloma cell lines against the NCATS MIPE library collection: MM1S_ATCC cell viability assay (AID 1918980); note: nearly all actives have a fitted effect of over 45% in size; note: potency is the fitted concentration of half-maximal effect
How it was run: as §4

[14] = Quantitative High-Throughput drug screen in 47 multiple myeloma cell lines against the NCATS MIPE library collection: MM1R_ATCC cell viability assay (AID 1918981); note: nearly all actives have a fitted effect of over 35% in size; note: potency is the fitted concentration of half-maximal effect
How it was run: as §4

[15] = Quantitative High-Throughput drug screen in 47 multiple myeloma cell lines against the NCATS MIPE library collection: Karpas25_ECACC cell viability assay (AID 1918968; note: nearly all actives have a fitted effect of over 35% in size; note: potency is the fitted concentration of half-maximal effect)
How it was run: as §2

[16] = Quantitative High-Throughput drug screen in 47 multiple myeloma cell lines against the NCATS MIPE library collection: MOLP8_DSMZ cell viability assay (AID 1918977); note: nearly all actives have a fitted effect of over 45% in size
How it was run: as §4

[17] = Quantitative High-Throughput drug screen in 47 multiple myeloma cell lines against the NCATS MIPE library collection: JJN3_DSMZ cell viability assay (AID 1918966; note: nearly all actives have a fitted effect of over 50% in size; note: potency is the fitted concentration of half-maximal effect)
How it was run: as §2

[18] = Quantitative High-Throughput drug screen in 47 multiple myeloma cell lines against the NCATS MIPE library collection: KMS20_JCRB cell viability assay (AID 1918973); note: nearly all actives have a fitted effect of over 45% in size; note: potency is the fitted concentration of half-maximal effect
How it was run: as §2

[19] = Quantitative High-Throughput drug screen in 47 multiple myeloma cell lines against the NCATS MIPE library collection: OCIMY1_PLB cell viability assay (AID 1918979)
How it was run: as §4

Compound | Potency [1] | Potency [2] | Potency [3] | Potency [4] | Potency [5] | Potency [6] | Potency [7] | Potency [8] | Potency [9] | Potency [10] | Potency [11] | Potency [12] | Potency [13] | Potency [14] | Potency [15] | Potency [16] | Potency [17] | Potency [18] | Potency [19]
COCCCN1CCC(NC(=O)c2cc(Cl)c(N)c3c2OCC3)CC1 | 20.9 µM (active) | 18.7 µM (active) | 16.6 µM (active) | 18.7 µM (active) | 18.7 µM (active) | 16.6 µM (active) | – | – | – | – | – | – | – | – | – | – | – | – | –
COc1c2occc2cc2ccc(=O)oc12 | inactive | – | inactive | – | inactive | inactive | inactive | inactive | 20.9 µM (active) | inactive | 1.32 µM (active) | 5.26 µM (active) | 18.7 µM (active) | inactive | – | – | – | – | –
COc1ccc2cc([C@H](C)C(=O)O)ccc2c1 | inactive | – | inactive | inactive | – | inactive | 29.6 µM (active) | inactive | – | inactive | 16.6 µM (active) | – | inactive | inactive | 20.9 µM (active) | inactive | – | – | –
CCCc1cc(=O)[nH]c(=S)[nH]1 | inactive | inactive | inactive | – | – | inactive | – | inactive | inactive | inactive | – | inactive | 2.64 µM (active) | – | – | inactive | – | – | –
Cc1ccc(S(=O)(=O)NC(=O)NN2CC3CCCC3C2)cc1 (stereo unspecified) | 23.5 µM (active) | 23.5 µM (active) | – | 20.9 µM (active) | 20.9 µM (active) | 26.4 µM (active) | – | – | – | – | – | – | 20.9 µM (active) | – | 26.4 µM (active) | – | 23.5 µM (active) | 10.5 µM (active) | –
S=c1nc[nH]c2nc[nH]c12 | 4.69 µM (active) | – | – | 1.87 µM (active) | – | 2.35 µM (active) | inactive | – | 13.2 µM (active) | 5.9 µM (active) | – | 2.96 µM (active) | – | 7.43 µM (active) | 16.6 µM (active) | inactive | – | – | –
CCC(C)(Oc1ccc(C2(c3ccc(OC(C)(CC)C(=O)O)cc3)CCCCC2)cc1)C(=O)O (stereo unspecified) | inactive | – | – | – | inactive | inactive | inactive | inactive | – | – | – | inactive | – | inactive | 13.2 µM (active) | inactive | – | – | inactive
c1ccc2[nH]c(-c3cscn3)nc2c1 | inactive | inactive | – | inactive | – | inactive | – | inactive | inactive | – | – | – | – | inactive | inactive | inactive | – | inactive | –
COc1cc2c(N3CCN(C(=O)Nc4ccc(OC(C)C)cc4)CC3)ncnc2cc1OCCCN1CCCCC1 | inactive | – | – | 3.72 µM (active) | inactive | – | 8.33 µM (active) | – | – | – | – | – | 26.4 µM (active) | – | 9.35 µM (active) | – | – | 5.26 µM (active) | –
CCOC(=O)C1=C(O)C(=O)N(Cc2ccccc2)C1 | inactive | inactive | – | inactive | – | inactive | – | inactive | inactive | – | 1.66 µM (active) | – | – | – | – | inactive | 9.35 µM (active) | – | inactive
O=C(O)c1cn(-c2ccc(F)cc2)c2cc(N3CCNCC3)c(F)cc2c1=O | inactive | inactive | inactive | inactive | inactive | inactive | – | inactive | 2.35 µM (active) | inactive | 11.8 µM (active) | inactive | 20.9 µM (active) | inactive | inactive | – | – | – | inactive
CN(C)CCCC1(c2ccc(F)cc2)OCc2cc(C#N)ccc21 (stereo unspecified) | inactive | – | – | – | – | inactive | inactive | 8.33 µM (active) | – | inactive | – | – | 18.7 µM (active) | – | inactive | – | – | – | inactive
Cc1cccc(C#Cc2ccccc2)n1 | inactive | inactive | – | 13.2 µM (active) | – | inactive | – | inactive | 18.7 µM (active) | – | – | 20.9 µM (active) | – | – | inactive | – | – | – | inactive
CC(=O)N1CCN(c2ccc(OC[C@H]3CO[C@](Cn4ccnc4)(c4ccc(Cl)cc4Cl)O3)cc2)CC1 | 5.26 µM (active) | 11.8 µM (active) | inactive | – | – | 5.26 µM (active) | – | 8.33 µM (active) | – | – | 23.5 µM (active) | 9.35 µM (active) | – | 11.8 µM (active) | – | – | – | 7.43 µM (active) | –
CCOC(=O)C(C)Oc1cccc2c(=O)n(CC(=O)Nc3ccc4c(c3)OCCO4)ccc12 (stereo unspecified) | 13.2 µM (active) | – | inactive | inactive | inactive | inactive | inactive | inactive | 23.5 µM (active) | – | – | – | – | – | – | – | – | – | inactive
CCN(CCO)CCCC(C)Nc1ccnc2cc(Cl)ccc12 (stereo unspecified) | inactive | inactive | inactive | – | – | inactive | – | inactive | – | inactive | – | inactive | – | – | – | inactive | inactive | – | inactive
CCOC(=O)c1c(C)n(C)c2ccc(O)cc12 | inactive | inactive | – | – | inactive | inactive | – | inactive | – | inactive | – | inactive | – | inactive | inactive | inactive | – | inactive | inactive
Oc1ccc(-c2nc(-c3ccc(F)cc3)c(-c3ccncc3)[nH]2)cc1 | inactive | 14.8 µM (active) | – | 14.8 µM (active) | inactive | – | – | 8.33 µM (active) | – | – | – | – | 16.6 µM (active) | – | 7.43 µM (active) | – | 9.35 µM (active) | – | –
